The source of these data is PubChem BioAssay (NCATS).

Each structure is given as a SMILES string. Inconclusive results are not listed. Where a call stands in place of a potency, no number is given. A number with no mark means an inactive call. Active and inactive are the calls of the source. Calls come from the whole dose curve; as a rule, active = well fitted inhibition curve with a large enough effect; inconclusive = small, poorly fitted or top-dose-only effect; inactive = flat fitted curve, though single readings scatter. Where a SMILES comes first, the peptide text is derived from it. Bridges are numbered along the chain shown (N, C = ends). [ ]: non-standard residue; d: D form. hArg = N=C(N)NCCCC[C@H](N)C(=O)O; Mpa = O=C(O)CCS

Assay [1] addresses Glutathione peroxidase 1 (Homo sapiens) (UniProt P07203). Kind of assay: Primary qHTS Assay for Inhibitors of Recombinant Selenoprotein Glutathione Peroxidase 1 (GPX1) (AID 1845191). The gist of the method:
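GR-coupled assay: compounds preincubated 30 min at room temperature with GPX1, then reaction started with CHP; final 10 nM GPX1, 1 mM GSH, 0.5 mM CHP, 0.5 mM NADPH, 100 nM GR, 0.01% BSA, pH 7.5 Tris buffer. NADPH fluorescence (340/450 nm) read at 0 and 15 min.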
On the technique in general: Quantitative high-throughput screening tests each substance at several concentrations.

Assay [2] addresses Phospholipid hydroperoxide glutathione peroxidase GPX4 (Homo sapiens) (UniProt P36969). Kind of assay: Primary qHTS Assay for Inhibitors of Recombinant Selenoprotein Glutathione Peroxidase 4 (GPX4) (AID 1845192). The gist of the method:
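GR-coupled assay: recombinant GPX4 preincubated 30 min with compound at room temperature; final 200 nM GPX4, 1 mM GSH, 0.5 mM cumene hydroperoxide, 0.5 mM NADPH, 100 nM GR, 0.01% BSA, pH 7.5 Tris. NADPH fluorescence (340/450 nm) read at 0 and 15 min.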
Note: nearly all actives have a fitted effect of over 65% in size.

Glutathione peroxidase 1 (Homo sapiens), sequence (P07203 whole entry, looked up): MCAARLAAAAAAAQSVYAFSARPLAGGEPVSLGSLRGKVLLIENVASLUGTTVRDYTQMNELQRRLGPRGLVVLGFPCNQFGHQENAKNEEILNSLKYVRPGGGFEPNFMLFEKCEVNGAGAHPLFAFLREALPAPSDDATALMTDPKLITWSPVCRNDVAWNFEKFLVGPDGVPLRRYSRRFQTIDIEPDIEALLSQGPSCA
Phospholipid hydroperoxide glutathione peroxidase GPX4 (Homo sapiens), sequence (P36969 whole entry, looked up): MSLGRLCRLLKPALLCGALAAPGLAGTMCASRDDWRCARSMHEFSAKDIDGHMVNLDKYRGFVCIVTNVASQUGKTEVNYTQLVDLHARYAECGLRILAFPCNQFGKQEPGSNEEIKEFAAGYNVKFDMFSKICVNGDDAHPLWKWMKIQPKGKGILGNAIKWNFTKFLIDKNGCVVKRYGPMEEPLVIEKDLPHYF

Turning to `CCS(=O)(=O)CCn1c([N+](=O)[O-])cnc1C`, the Potency result in assay [1] and in assay [2] was “inactive” throughout. On to `CC(C)c1cc2c(cc1S(=O)(=O)O)[C@@]1(C)CCC[C@@](C)(C(=O)O)[C@@H]1CC2`, for which the Potency result in assay [1] and in assay [2] was “inactive” throughout. As to `CC[N+](C)(CC)CCOC(=O)C1c2ccccc2Oc2ccccc21`, the Potency result in assay [1] and in assay [2] was “inactive” each time. For the compound `C[n+]1ccccc1/C=N/O`, the Potency entry in assay [1] and in assay [2] was “inactive” in each case. On to `CC1(C)S[C@@H]2[C@H](N=CN3CCCCCC3)C(=O)N2[C@H]1C(=O)O`, for which the Potency entry in assay [1] and in assay [2] was “inactive” each time. In the case of `Cc1c(I)c(=O)n(-c2ccccc2)n1C`, the Potency result in assay [1] and in assay [2] was “inactive” each time. With `O=C(/C=C/c1ccccc1)OCc1ccccc1`, in assay [1], the Potency entry was “inactive”. Regarding `COc1nccnc1NS(=O)(=O)c1ccc(N)cc1`, the Potency entry in assay [1] and in assay [2] was “inactive” in each case.

On to `C=CCNC(N)=S`, for which the Potency result in assay [1] and in assay [2] was “inactive” each time. As for `CCCNC(C)(C)COC(=O)c1ccccc1`, the Potency entry in assay [1] and in assay [2] was “inactive” each time.

Regarding `CCOc1ccc(C(=O)OCCN(CC)CC)cc1`, the Potency entry in assay [1] and in assay [2] was “inactive” each time. Take `NC(=O)c1ccc([N+](=O)[O-])cc1Cl`: in assay [1], the Potency entry was “inactive”. On the same count and under the same terms, the entry for `Cc1ccsc1/C=C/C1=NCCCN1C` is “inactive”. Still for that read-out and setting: next, `CCCCCOC(=O)Nc1nc(=O)n([C@@H]2O[C@H](C)[C@@H](O)[C@H]2O)cc1F`: “inactive”. As to `NC(=O)[C@@H]1CSSCCC(=O)N[C@@H](CCCCN=C(N)N)C(=O)NCC(=O)N[C@@H](CC(=O)O)C(=O)N[C@@H](Cc2c[nH]c3ccccc23)C(=O)N2CCC[C@H]2C(=O)N1` ([Mpa][hArg]GDWPC-NH2; disulfide 1-7), the Potency entry in assay [1] and in assay [2] was “inactive” in each case. Turning to `CCOC(=O)OC(C)OC(=O)[C@@H]1N2C(=O)[C@@H](NC(=O)[C@H](N)c3ccccc3)[C@H]2SC1(C)C` (stereo partly drawn), the Potency result in assay [1] and in assay [2] was “inactive” in each case.

`CCCNC(C)C(=O)Nc1c(C)csc1C(=O)OC` (stereo not drawn): the Potency result in assay [1] is “inactive”. In the case of `CC(C(=O)O)c1ccc2c(c1)Cc1cccnc1O2` (stereo not drawn), the Potency result in assay [1] and in assay [2] was “inactive” in each case. For `O=C(c1ccccc1)C(O)c1ccccc1` (stereo not drawn), the Potency result in assay [1] and in assay [2] was “inactive” in each case. Regarding `CN[C@@H]1[C@H](O)[C@H](NC)[C@H]2O[C@@]3(O)C(=O)C[C@@H](C)O[C@H]3O[C@@H]2[C@H]1O`, the Potency entry in assay [1] and in assay [2] was “inactive” in each case. `COc1ccccc1OCC(O)CO` (stereo not drawn): the Potency entry in assay [1] and in assay [2] was “inactive” each time. In the case of `CC(=O)N(CC(O)CN(C(C)=O)c1c(I)c(C(=O)NCC(O)CO)c(I)c(C(=O)NCC(O)CO)c1I)c1c(I)c(C(=O)NCC(O)CO)c(I)c(C(=O)NCC(O)CO)c1I` (stereo not drawn), the Potency result in assay [1] and in assay [2] was “inactive” each time. `CC(CSC(=O)c1ccccc1)C(=O)N1C[C@@H](Sc2ccccc2)C[C@H]1C(=O)O` (stereo partly drawn): the Potency entry in assay [1] is “inactive”. On to `Cc1cc(OI)c(C(C)C)cc1-c1cc(C(C)C)c(OI)cc1C`, for which the Potency result in assay [1] and in assay [2] was “inactive” in each case. As to `OCCN1C[C@H](O)[C@@H](O)[C@H](O)[C@H]1CO`, the Potency entry in assay [1] and in assay [2] was “inactive” throughout.

For the compound `O=C(O)/C=C/c1ccc(Cn2ccnc2)cc1`, the Potency result in assay [1] and in assay [2] was “inactive” in each case. In the case of `CC(C)NC[C@@H](O)COc1ccc(CC(N)=O)cc1`, the Potency result in assay [1] and in assay [2] was “inactive” each time.

On to `CC(C)C[C@@H](N)C(=O)O`, for which the Potency result in assay [1] and in assay [2] was “inactive” each time.

For `COC(=O)c1ccc(O)cc1`, the Potency result in assay [1] and in assay [2] was “inactive” in each case. For `Nc1ccc(S(=O)(=O)c2ccc(N)cc2)cc1`, the Potency entry in assay [1] and in assay [2] was “inactive” each time.

As for `COc1ccc(-c2cc(=O)c3c(O)cc(O[C@@H]4O[C@H](CO[C@@H]5O[C@@H](C)[C@H](O)[C@@H](O)[C@H]5O)[C@@H](O)[C@H](O)[C@H]4O)cc3o2)cc1O`, the Potency entry in assay [1] and in assay [2] was “inactive” in each case. For `COc1ccccc1Oc1c(NS(=O)(=O)c2ccc(C(C)(C)C)cc2)nc(-c2ncccn2)nc1OCCO`, the Potency result in assay [1] and in assay [2] was “inactive” each time. For `CC(=O)OCC(=O)[C@@]1(O)CC[C@H]2[C@@H]3CCC4=CC(=O)C=C[C@]4(C)[C@@]3(F)[C@@H](O)C[C@@]21C`, the Potency result in assay [1] and in assay [2] was “inactive” each time. As to `Cc1[nH]c(C)c(Cl)c(=O)c1Cl`, the Potency entry in assay [1] and in assay [2] was “inactive” throughout.

`COc1ccc(O)cc1`: the Potency entry in assay [1] and in assay [2] was “inactive” in each case. `CC(=O)N[C@H]1[C@H]([C@H](O)[C@H](O)CO)OC(C(=O)O)=C[C@@H]1N=C(N)N`: the Potency entry in assay [1] and in assay [2] was “inactive” in each case. As to `C[C@H]1COc2c(C3(N)CC3)c(F)cc3c(=O)c(C(=O)O)cn1c23`, the Potency entry in assay [1] and in assay [2] was “inactive” each time. Consider `NCC1CCC(C(=O)Oc2ccc(CCC(=O)O)cc2)CC1` (stereo not drawn), for which the Potency entry in assay [1] and in assay [2] was “inactive” throughout. For the compound `NCc1ccc(S(N)(=O)=O)cc1`, the Potency result in assay [1] and in assay [2] was “inactive” throughout. For `Cc1cc(C)c(NC(=O)CN(CC(=O)O)CC(=O)O)c(C)c1Br`, the Potency entry in assay [1] and in assay [2] was “inactive” each time. In the case of `CC1(C)[C@@H](OC(=O)CCC(=O)O)CC[C@]2(C)[C@H]3C(=O)C=C4[C@@H]5C[C@@](C)(C(=O)O)CC[C@]5(C)CC[C@@]4(C)[C@]3(C)CC[C@@H]12`, the Potency entry in assay [1] and in assay [2] was “inactive” throughout. Take `CC(=O)Nc1ccccc1`: the Potency result in assay [1] and in assay [2] was “inactive” throughout. As for `CC(C)=CCC/C(C)=C/CO`, the Potency entry in assay [1] and in assay [2] was “inactive” in each case. For `FC(F)(F)C(Cl)Br` (stereo not drawn), the Potency entry in assay [1] and in assay [2] was “inactive” each time. As for `COc1ccc(NS(=O)(=O)c2ccc(N)cc2)nn1`, the Potency result in assay [1] and in assay [2] was “inactive” throughout. Regarding `C/C=C1\[C@H]2C=C(C)C[C@]1(N)c1ccc(=O)[nH]c1C2`, the Potency entry in assay [1] and in assay [2] was “inactive” each time. `CC(C)CCCC(C)CCCC(C)CCCCC(C)CCCC(C)CCCC(C)C` (stereo not drawn): the Potency entry in assay [1] and in assay [2] was “inactive” throughout.
